Results filed as inconclusive are left out. Calls of active or inactive are those of the source. Calls follow the shape of the dose curve; as a rule, active = well fitted curve in the direction sought with a large enough effect; inconclusive = small, poorly fitted or top-dose-only effect, or another doubt; inactive = no such curve, though single readings can be large; an effect the other way counts as inactive or inconclusive.

Alpha-galactosidase A (Homo sapiens), sequence (P06280 whole entry, looked up): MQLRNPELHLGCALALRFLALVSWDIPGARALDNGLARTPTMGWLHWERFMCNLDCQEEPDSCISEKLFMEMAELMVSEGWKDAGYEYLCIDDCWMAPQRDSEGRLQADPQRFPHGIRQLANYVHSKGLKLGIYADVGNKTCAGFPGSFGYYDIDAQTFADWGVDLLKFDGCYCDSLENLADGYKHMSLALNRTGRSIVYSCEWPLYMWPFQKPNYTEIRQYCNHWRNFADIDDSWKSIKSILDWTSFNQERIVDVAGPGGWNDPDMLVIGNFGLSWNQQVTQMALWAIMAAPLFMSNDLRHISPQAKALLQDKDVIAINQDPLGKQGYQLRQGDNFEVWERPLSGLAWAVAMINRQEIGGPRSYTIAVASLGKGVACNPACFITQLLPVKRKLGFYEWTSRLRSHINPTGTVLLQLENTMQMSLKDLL

Tested on in the first experiment: not listed separately
As to the kind of experiment: Cell Viability - LYMP2-026 (AID 989). Also: nearly all actives have a fitted effect of over 50% in size. The following applies: LYMP2-026 lymphoblastoid cell viability, qHTS; series mostly up to 92.2 µM. From the text: NIH Chemical Genomics Center [NCGC]
NIH Molecular Libraries Screening Centers Network [MLSCN]
National Institutes of Environmental Health Sciences [NIEHS]
National Toxicology Program [NTP]
We have developed a 1536-well cell-based assay for quantitative high throughput screening (qHTS) against a number of cell lines to determine in vitro cytotoxicity of small molecules. This particular assay uses a human lymphoblastoid cell line (LYMP2-026) purchased from Coriell Institute for Medical Research.
NCGC Assay Protocol Summary:
The CellTiter-Glo luminescent cell viability assay (Promega) is a homogeneous method to measure the number of viable cells in culture. The end point readout of this assay is based on quantitation of intracellular ATP, an indicator of metabolic activity, using the luciferase reaction. Luciferase catalyzes the oxidation of beetle Luciferin to oxyluciferin and light in the presence of ATP. The luminescent signal is proportional to amount of ATP present.
Using the CellTiter-Glo luminescent cell viability assay, the amount of cellular ATP was measured in the lymphoblastoid cell line with complete culture medium following compound treatment for 24 hours. The assay was performed in opaque white Kalypsys 1536-well plates. In the screen, tetraoctylammonium bromide was used as positive control. Library compounds were measured for their ability to cause acute toxicity in the cell line, as reflected by a decrease in intracellular ATP levels, in a concentration-dependent manner. […] AC50 values were determined from concentration-response data modeled with the standard Hill equation.
qHTS protocol for CellTiter Glo lymphoblastoid cellular assay
[Step] [Parameter] [Value] [Description]
1. Reagent; 5 uL; 2500 lymphoblastoid cells/well
2. Time; 5 hr; 37 C incubation
4. Controls; 23 nL; Tetraoctylammonium bromide 6.4pM to 92 uM
5. Time; 24 hr; 37 C incubation
6. Reagent; 5 uL; CellTiter Glo reagent
7. Time; 30 min; Room Temperature
8. Detection; Luminescence; Viewlux plate reader
Keywords: cell viability, cytotoxicity, lymphoblastoid cell line, luminescence, NTPHTS, NTPHTS_NCGC, NIEHS, DSSTox, MLSMR, MLSCN, NIH Roadmap, qHTS, NCGC
For orientation: In qHTS, concentration-response curves come from the screen itself.
Regarding `CCCC(CCC)C(=O)O`, the result was inactive.

In the case of `NC(=O)c1cnccn1`, the molecule was classed as inactive.

Regarding `CC(=O)Oc1ccccc1C(=O)O`, the outcome was inactive.

Consider `NS(=O)(=O)c1cc2c(cc1Cl)NC=NS2(=O)=O`, for which the molecule was called inactive.

Consider `NC(N)=NC(=O)c1nc(Cl)c(N)nc1N`, for which the molecule was called inactive.

Turning to `O=c1[nH]cnc2[nH]ncc12`, the call was inactive.

For the next experiment, the target named is Alpha-galactosidase A (Homo sapiens) (UniProt P06280). Briefly: Counterscreen for Glucocerebrosidase Inhibitors: qHTS Assay for Human alpha-Galactosidase at pH 4.5 (AID 992). The conditions noted are these: purified enzyme, fluorogenic substrate; series mostly up to 76.9 µM. An outline of the steps:
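Fluorogenic 1536-well qHTS at pH 4.5 (citrate, Tween-20): 2 nM enzyme, 80 uM 4-MU-alpha-galactoside, 20 min room temperature, NaOH/glycine stop. Titration 0.7 nM to 77 uM, data normalized to no-enzyme and full-activity controls, Hill-fitted AC50.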
On the technique in general: The purpose of a counterscreen is to sort out artefacts and off-target activity.
Take `CCCC(CCC)C(=O)O`: the result was inactive.

For `Cc1[nH]c(=O)c(C#N)cc1-c1ccc2nccn2c1`, the molecule was classed as inactive.

`Cc1cn[nH]c1`: the call was inactive.

On to `N=c1nc(N2CCCCC2)cc(N)n1O`, for which the result was inactive.

In the case of `NC(=O)c1cnccn1`, the outcome was inactive.

As to `CC(=O)Oc1ccccc1C(=O)O`, the molecule was called inactive.

As for `O=c1n(CCCN2CCN(c3cccc(Cl)c3)CC2)nc2ccccn12`, the molecule was called inactive.

In the case of `NCCc1ccc(O)c(O)c1`, the molecule was called inactive.

Take `CCOC(=O)C1=C[C@@]2(CC)CCCN3CCc4c(n1c1ccccc41)[C@H]32`: the call was inactive.

Turning to `CN1CCN(CCCN2c3ccccc3Sc3ccc(C(F)(F)F)cc32)CC1`, the outcome was inactive.

Take `NNCCc1ccccc1`: the outcome was inactive.

On to `O=C1CCc2cc(OCCCCc3nnnn3C3CCCCC3)ccc2N1`, for which the molecule was called inactive.

Turning to `Nc1nc2ccc(OC(F)(F)F)cc2s1`, the molecule was called inactive.

With `C1COC(NC(C2CC2)C2CC2)=N1`, the outcome was inactive.

For the molecule `Cc1oncc1C(=O)Nc1ccc(C(F)(F)F)cc1`, the molecule was classed as inactive.

`NS(=O)(=O)c1cc2c(cc1Cl)NC=NS2(=O)=O`: the call was inactive.

For `NC(N)=NC(=O)c1nc(Cl)c(N)nc1N`, the molecule was called inactive.

With `Nc1nc2c(ncn2COCCO)c(=O)[nH]1`, the outcome was inactive.

Regarding `Cc1ccc(N(CC2=NCCN2)c2cccc(O)c2)cc1`, the molecule was classed as inactive.

Turning to `Nc1ccc(S(=O)(=O)Nc2ccnn2-c2ccccc2)cc1`, the molecule was called inactive.

As for `CC(C)(Sc1ccc(CCN(CCCCC2CCCCC2)C(=O)NC2CCCCC2)cc1)C(=O)O`, the molecule was called inactive.

As for `O=c1[nH]cnc2[nH]ncc12`, the molecule was classed as inactive.

Regarding `C[C@]12CCC(=O)C=C1CC[C@@H]1[C@@H]2[C@@H](O)C[C@@]2(C)[C@H]1CC[C@]2(O)C(=O)CO`, the molecule was classed as inactive.

For `O=NN(CCCl)C(=O)NCCCl`, the result was inactive.

As to `Cn1cnc([N+](=O)[O-])c1Sc1ncnc2nc[nH]c12`, the outcome was inactive.

As for `Clc1cccc(Cl)c1NC1=NCCN1`, the result was inactive.

In the case of `CNC[C@H](O)c1cccc(O)c1`, the molecule was called inactive.

Consider `NC[C@H](O)c1ccc(O)c(O)c1`, for which the call was inactive.

As for `CC(C)NCC(O)COc1ccc(COCCOC(C)C)cc1` (centres undefined), the call was inactive.

As to `Cc1[nH]c(=O)c(C#N)cc1-c1ccncc1`, the outcome was inactive.

In the case of `OC(CN1CCC(Cc2ccc(F)cc2)CC1)c1ccc(Cl)cc1` (centres undefined), the molecule was classed as inactive.

As for `N[C@@H]1CONC1=O`, the molecule was classed as inactive.

For the molecule `Cc1cnc(NC(=O)C2=C(O)c3ccccc3S(=O)(=O)N2C)s1`, the call was inactive.

Regarding `CCCCNc1cc(C(=O)O)cc(S(N)(=O)=O)c1Oc1ccccc1`, the molecule was classed as inactive.

`CCOC(=O)N1CCC(=C2c3ccc(Cl)cc3CCc3cccnc32)CC1`: the molecule was called inactive.

Tested on in another experiment: not listed separately
As to the kind of experiment: Cell Viability - LYMP1-002 - Assay at 24 hr (AID 993). The following applies: LYMP1-002 lymphoblastoid cells viability; series mostly up to 92.2 µM. An outline of the steps: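 CellTiter-Glo luminescence (intracellular ATP) after 24 h compound exposure, 37 C, in LYMP1-002 human lymphoblastoid cells; decreased ATP taken as cytotoxicity. AC50 from standard Hill fit of concentration-response curves.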
Turning to `CCCC(CCC)C(=O)O`, the outcome was inactive.

As to `NC(=O)c1cnccn1`, the molecule was called inactive.

On to `CC(=O)Oc1ccccc1C(=O)O`, for which the result was inactive.

For `NS(=O)(=O)c1cc2c(cc1Cl)NC=NS2(=O)=O`, the call was inactive.

Take `NC(N)=NC(=O)c1nc(Cl)c(N)nc1N`: the outcome was inactive.

Consider `O=c1[nH]cnc2[nH]ncc12`, for which the molecule was classed as inactive.

For the molecule `Cn1cnc([N+](=O)[O-])c1Sc1ncnc2nc[nH]c12`, the outcome was inactive.

Tested on in the next experiment: not listed separately
As to the kind of experiment: Cell Viability - LYMP1-002 - Assay at 40 hr (AID 994). Also: nearly all actives have a fitted effect of over 60% in size. The conditions noted are these: LYMP1-002 lymphoblastoid cell viability; series mostly up to 92.2 µM. An outline of the steps:
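qHTS cytotoxicity; 2500 cells/well, 5 hr 37 C settle, compound 40 hr 37 C. CellTiter-Glo, 30 min RT, luminescence (ATP). Concentration-response, Hill fit → AC50. Pos. ctrl tetraoctylammonium bromide.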
With `CCCC(CCC)C(=O)O`, the call was inactive.

Take `NC(=O)c1cnccn1`: the molecule was called inactive.

Take `CC(=O)Oc1ccccc1C(=O)O`: the molecule was classed as inactive.

As for `NS(=O)(=O)c1cc2c(cc1Cl)NC=NS2(=O)=O`, the molecule was called inactive.

On to `NC(N)=NC(=O)c1nc(Cl)c(N)nc1N`, for which the molecule was called inactive.

Take `O=c1[nH]cnc2[nH]ncc12`: the outcome was inactive.

For the origin of these results see PubChem BioAssay (NCATS).
